Assay results as given in PubChem BioAssay (NCI).
This is part of a sample that, as a whole, favours compounds with a hit. Of some 83,000 tested, about 20% had one in any assay.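 Cells were grown in 96-well plates and exposed to the test compound at a single concentration for 48 hours; results are reported as percent growth, with values below 10 considered active.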 Activity calls are given as the source filed them.

Columns and labels:
Experiment in all cases: NCI-60 one-dose screen, 48 h (100 = growth as untreated, 0 = no growth, -100 = all killed)
Conditions in all cases: 10 µM unless noted
SK-MEL-2 melanoma = test system: SK-MEL-2 melanoma
EKVX NSCLC = test system: EKVX NSCLC
SN12C renal = test system: SN12C renal
UO-31 renal = test system: UO-31 renal
TK-10 renal = test system: TK-10 renal
ACHN renal = test system: ACHN renal
CAKI-1 renal = test system: CAKI-1 renal
A498 renal = test system: A498 renal
CCRF-CEM leukemia = test system: CCRF-CEM leukemia
MOLT-4 leukemia = test system: MOLT-4 leukemia

Measured: growth

Cc1ccc(Sc2nnc(/N=C3\C(=O)Nc4ccccc43)s2)cc1
inactive: SK-MEL-2 melanoma 105% | EKVX NSCLC 102% | SN12C renal 97.5% | UO-31 renal 90.5% | TK-10 renal 104% | ACHN renal 96.6% | CAKI-1 renal 85.6% | A498 renal 93.6% | CCRF-CEM leukemia 93.4% | MOLT-4 leukemia 100%

COC(=O)c1cc(-c2ccccc2)[nH]c1N/N=C/c1c(Cl)cccc1Cl
active: SK-MEL-2 melanoma -4.44% | EKVX NSCLC -1.92% | CAKI-1 renal 5.94% | A498 renal -45.8% | CCRF-CEM leukemia -8.44% | MOLT-4 leukemia -9.43%
inactive: SN12C renal 35.2% | UO-31 renal 42.3% | TK-10 renal 26.4% | ACHN renal 44%

COc1ccc(-c2nnc(-c3ccc4c(c3)nc(-c3ccncc3)n4C3CCCCC3)o2)cc1
inactive: SK-MEL-2 melanoma 77.3% | EKVX NSCLC 64% | SN12C renal 83.8% | UO-31 renal 38.3% | TK-10 renal 75% | ACHN renal 89.2% | CAKI-1 renal 89.7% | A498 renal 73.9% | CCRF-CEM leukemia 55.5% | MOLT-4 leukemia 44.3%

CO/N=C(/C)c1ccc(NC(=O)CSc2nnc(-c3ccncc3)n2-c2ccccc2)cc1
inactive: SK-MEL-2 melanoma 67.6% | EKVX NSCLC 64.3% | SN12C renal 36.1% | ACHN renal 10.1% | CAKI-1 renal 26.8% | A498 renal 89.7% | CCRF-CEM leukemia 91.6% | MOLT-4 leukemia 92.2%
active: UO-31 renal 9.43% | TK-10 renal -15.3%

Oc1c(Cl)cc(Cl)c2ccc(Cn3cc(-c4cc(C(F)(F)F)cc(C(F)(F)F)c4)nn3)nc12
inactive: SK-MEL-2 melanoma 89.9% | EKVX NSCLC 80.9% | SN12C renal 65.4% | UO-31 renal 57% | TK-10 renal 96.7% | ACHN renal 11.4% | CAKI-1 renal 13.8% | A498 renal 103%
active: CCRF-CEM leukemia 4.83% | MOLT-4 leukemia 2.95%

COc1cnc2c(c1)C(=O)c1c-2n(CCCNCCO)c(=O)c2ccncc12
active: SK-MEL-2 melanoma -2.38% | SN12C renal 4.98% | UO-31 renal -19.8% | ACHN renal -49.8% | A498 renal -33.3% | MOLT-4 leukemia -7.69%
inactive: EKVX NSCLC 19.7% | TK-10 renal 15.9% | CAKI-1 renal 28.7% | CCRF-CEM leukemia 11.1%

CCCC(=O)NC(c1ccc2c(c1)OCO2)c1ccc2cccnc2c1O (stereo not given)
active: UO-31 renal -23.2% | ACHN renal 5.12% | CAKI-1 renal 6.21% | CCRF-CEM leukemia 4.72% | MOLT-4 leukemia 2.22%
inactive: SK-MEL-2 melanoma 46% | EKVX NSCLC 19.1% | SN12C renal 23.9% | TK-10 renal 25.8% | A498 renal 12.9%

O=C(Cn1c(=O)sc2nc3ccccc3nc21)Nc1ncc(Cc2cccc(Cl)c2Cl)s1
inactive: SK-MEL-2 melanoma 103% | EKVX NSCLC 75.1% | SN12C renal 92.2% | UO-31 renal 65.5% | TK-10 renal 95.5% | ACHN renal 100% | CAKI-1 renal 71.7% | A498 renal 113% | CCRF-CEM leukemia 99.8% | MOLT-4 leukemia 99.8%

N#CC1CCc2c(c(-c3cn[nH]c3C(F)(F)F)nc3c(F)cc4[nH]ncc4c23)C1 (stereo not given)
active: SK-MEL-2 melanoma -34.6% | A498 renal -23.3%
inactive: EKVX NSCLC 57.4% | SN12C renal 25.7% | UO-31 renal 56.8% | TK-10 renal 19.4% | ACHN renal 62.9% | CAKI-1 renal 25.6% | CCRF-CEM leukemia 29.2% | MOLT-4 leukemia 19.8%

CCOC(=O)c1cnc2ccccc2c1Cl
inactive: SK-MEL-2 melanoma 109% | EKVX NSCLC 103% | SN12C renal 102% | UO-31 renal 95.1% | TK-10 renal 84.4% | ACHN renal 99.4% | CAKI-1 renal 94.8% | A498 renal 56.6% | CCRF-CEM leukemia 118% | MOLT-4 leukemia 99.9%

C=C(C)[C@@H]1CC[C@]2(C(=O)NCC#CCN3CCN(C)CC3)CC[C@]3(C)[C@H](CC[C@@H]4[C@@](C)(CCC#N)[C@H](C(=C)C)CC[C@]43C)[C@@H]12
inactive: SK-MEL-2 melanoma 91.8% | EKVX NSCLC 52.1% | SN12C renal 69.2% | UO-31 renal 51.6% | TK-10 renal 80.4% | ACHN renal 70.8% | CAKI-1 renal 57.7% | A498 renal 57.5% | CCRF-CEM leukemia 51.3% | MOLT-4 leukemia 10.9%

O=C(Nc1ncc(Cc2ccc(Cl)c(C(F)(F)F)c2)s1)c1ccc2nnsc2c1
inactive: SK-MEL-2 melanoma 47.5% | EKVX NSCLC 39.4% | SN12C renal 58.2% | UO-31 renal 40.9% | TK-10 renal 48.3% | ACHN renal 43.7% | CAKI-1 renal 28.1% | A498 renal 82% | CCRF-CEM leukemia 45.5% | MOLT-4 leukemia 30.9%

C1=C(N2CCCC2)CCC1
inactive: SK-MEL-2 melanoma 112% | EKVX NSCLC 95.2% | SN12C renal 98.1% | UO-31 renal 73.5% | TK-10 renal 121% | ACHN renal 111% | CAKI-1 renal 79.1% | A498 renal 109% | CCRF-CEM leukemia 106% | MOLT-4 leukemia 96.6%

COc1ccc(OC)c(-c2c(C#N)c(-c3cccs3)nc3c2c(-c2ccccc2)nn3-c2ccccc2)c1
inactive: SK-MEL-2 melanoma 107% | EKVX NSCLC 99.7% | SN12C renal 99.3% | UO-31 renal 97.1% | TK-10 renal 108% | ACHN renal 102% | CAKI-1 renal 91.9% | A498 renal 103% | CCRF-CEM leukemia 99.7% | MOLT-4 leukemia 99.4%

COc1ccc(-c2nc3c(c(-c4ccccc4)nn3-c3ccccc3)c(-c3ccc(N4CCOCC4)cc3)c2C#N)cc1
inactive: SK-MEL-2 melanoma 106% | EKVX NSCLC 100% | SN12C renal 97.9% | UO-31 renal 103% | TK-10 renal 110% | ACHN renal 104% | CAKI-1 renal 93.7% | A498 renal 98.2% | CCRF-CEM leukemia 99.6% | MOLT-4 leukemia 94.4%

C=C1C(=O)O[C@H]2[C@H]1CC/C(COC(=O)N[C@H]1C[C@H](O[C@H]3C[C@](O)(C(=O)CO)Cc4c(O)c5c(c(O)c43)C(=O)c3c(OC)cccc3C5=O)O[C@@H](C)[C@H]1O)=C\CC[C@@]1(C)O[C@@H]21
active: CCRF-CEM leukemia -18.2% | MOLT-4 leukemia -5.6%
inactive: SK-MEL-2 melanoma 85.5% | EKVX NSCLC 103% | SN12C renal 34.9% | UO-31 renal 83.1% | TK-10 renal 64.9% | ACHN renal 88.9% | CAKI-1 renal 61.7% | A498 renal 70.5%

CCSc1nc(NC)c2cc(-c3ccc(C(F)(F)F)cc3)ccc2n1
inactive: SK-MEL-2 melanoma 98.2% | EKVX NSCLC 96.6% | SN12C renal 95.1% | UO-31 renal 92.2% | TK-10 renal 121% | ACHN renal 97.6% | CAKI-1 renal 96.3% | A498 renal 112% | CCRF-CEM leukemia 95.6% | MOLT-4 leukemia 93.4%

Cc1ccc2c(n1)C(=O)c1[nH]c3ccccc3c1C2=O
inactive: SK-MEL-2 melanoma 64.2% | EKVX NSCLC 43.7% | SN12C renal 36.5% | UO-31 renal 50.5% | TK-10 renal 115% | ACHN renal 49.2% | CAKI-1 renal 56.4% | A498 renal 69.2% | CCRF-CEM leukemia 55.9% | MOLT-4 leukemia 35.1%

O=S(=O)(Nc1ccc(Cl)cc1)c1ccc(-c2cnc(C3CC3)o2)cc1
inactive: SK-MEL-2 melanoma 39.8% | EKVX NSCLC 47.9% | SN12C renal 36.4% | UO-31 renal 41.5% | TK-10 renal 54.2% | ACHN renal 35.4% | CAKI-1 renal 31.6% | CCRF-CEM leukemia 11.4% | MOLT-4 leukemia 14.2%
active: A498 renal 0.162%

O=C1Nc2ccc(Br)cc2/C1=N/c1n[nH]c(=S)s1
inactive: SK-MEL-2 melanoma 105% | EKVX NSCLC 100% | SN12C renal 96.6% | UO-31 renal 86.4% | TK-10 renal 104% | ACHN renal 96.3% | CAKI-1 renal 74.6% | A498 renal 92.4% | CCRF-CEM leukemia 104% | MOLT-4 leukemia 100%

O=C(Nc1ccc(-c2nc(N3CCOCC3)c3cccn3n2)cc1)Nc1cccnc1
active: SK-MEL-2 melanoma -4.42% | EKVX NSCLC -13.5% | SN12C renal 6.41% | UO-31 renal -9.74% | TK-10 renal -17.4% | ACHN renal -5.66% | CAKI-1 renal 8.83% | A498 renal -35% | MOLT-4 leukemia 5.84%
inactive: CCRF-CEM leukemia 12.6%

COc1ccc(C(=O)C2C(c3ccc(OC)cc3)CN(C)C23C(=O)Nc2ccccc23)cc1 (stereo not given)
inactive: SK-MEL-2 melanoma 96.9% | EKVX NSCLC 91% | SN12C renal 92.1% | UO-31 renal 70.3% | TK-10 renal 103% | ACHN renal 95.5% | CAKI-1 renal 68.2% | A498 renal 99.8% | CCRF-CEM leukemia 97.4% | MOLT-4 leukemia 88.1%

COc1ccc2nc(NC(=O)CSc3nnc4n3S(=O)(=O)c3ccccc3N4C)sc2c1
inactive: SK-MEL-2 melanoma 50.6% | EKVX NSCLC 106% | SN12C renal 99.5% | TK-10 renal 140% | ACHN renal 100% | CAKI-1 renal 98.3% | A498 renal 121% | MOLT-4 leukemia 71.5%
active: UO-31 renal -72.5% | CCRF-CEM leukemia 4.33%

COCCn1cc(-c2nc(-c3cc4cccnc4n3CCOC)cs2)c2cc(OC)ccc21
inactive: SK-MEL-2 melanoma 71.6% | EKVX NSCLC 26% | SN12C renal 78.8% | UO-31 renal 61.9% | TK-10 renal 14% | ACHN renal 68.3% | CAKI-1 renal 70.4% | A498 renal 66.8% | CCRF-CEM leukemia 35.2% | MOLT-4 leukemia 58.4%

COc1cccc(CNc2ncnc3c2ncn3C2OC(CO)C(O)C2O)c1O (stereo not given)
active: SK-MEL-2 melanoma -6.73% | SN12C renal -3.64% | UO-31 renal 7.67% | TK-10 renal 6.39% | ACHN renal -14.3% | CAKI-1 renal -2.16% | A498 renal -0.46% | CCRF-CEM leukemia -17.3% | MOLT-4 leukemia 0.14%
inactive: EKVX NSCLC 24.6%

O=C(Cn1c(=O)sc2ccccc21)NNS(=O)(=O)c1ccccc1[N+](=O)[O-]
inactive: SK-MEL-2 melanoma 103% | EKVX NSCLC 98.5% | SN12C renal 109% | UO-31 renal 86.1% | TK-10 renal 104% | ACHN renal 101% | CAKI-1 renal 85.2% | A498 renal 110% | CCRF-CEM leukemia 102% | MOLT-4 leukemia 101%

N#Cc1cccc(F)c1
inactive: SK-MEL-2 melanoma 103% | EKVX NSCLC 113% | SN12C renal 99.2% | UO-31 renal 84.9% | TK-10 renal 106% | ACHN renal 95.6% | CAKI-1 renal 94.6% | A498 renal 129% | CCRF-CEM leukemia 104% | MOLT-4 leukemia 107%
